EBV LMP1 NFkB = reduces LMP1-driven NF-kappaB luciferase signal. inhibition, % at 12.5 µM. hit rate 0.69% among 350,000. LMP1-induced NF-kappaB luciferase reporter cells, luminescence; in the data active = inhibition above about 41%;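 note: 0% = neutral control wells and 100% = reference inhibitor control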
CF NFkB inh = blocks PAF-induced NF-kB reporter in cystic fibrosis cells; KKLEB NF-kB-GFP reporter, GFP fluorescence overnight; inhibition, % at 5 µM; hit rate 0.86% among 360,000;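 active = at least 50% inhibition at 5 µM, scaled per plate between neutral and stimulator controls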;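 note: PAF is a Pseudomonas aeruginosa culture filtrate used as stimulus; plate controls were PAF-stimulated DMSO wells for no effect and unstimulated DMSO wells for full effect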
Peg3 prom inh = inhibitors of Peg3 promoter | hit rate 1.7% among 360,000 | inhibition, % at 20 µM | HeLa PEG-Prom luciferase reporter, luminescence, overnight;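 active = inhibition of at least 50% at 20 µM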
TRPM1 prom inh = reduces MITF-dependent TRPM1 promoter luciferase signal. SK-MEL-5 TRPM1 promoter luciferase, 24 h. inhibition, % at 12.5 µM. hit rate 0.83% among 330,000. AID 488899;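 active = mean inhibition across replicates of 60% or more, whatever share of single replicates reaches that level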
Shn3 inh set2 = Schnurri-3 reporter inhibition in Clone20 osteoblasts | inhibition, % at 12.5 µM | Clone20 osteoblast Shn3 3'UTR firefly luciferase, 24 h | hit rate 0.52% among 360,000;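 active = mean inhibition of at least 75% with every replicate also reaching 75%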;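 note: 0% = median of neutral control wells and 100% = pilot-screen positive control compound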
KKLEB tox = CF airway cell cytotoxicity counter-screen; KKLEB CF airway cells viability, ATPlite luminescence, overnight; active compounds read low; cells stimulated with P. aeruginosa culture filtrate; activity change (cytotoxicity), % at 5 µM; hit rate 0.36% among 360,000; AID 602141;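 active = corrected activity change at or below -50% at 5 µM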
Active calls of the source: *; u = inconclusive; x = no result given; ! = not confirmed by another sample. A selection: hits, their analogues and other compounds. The true share with any hit is near 2.9%.

SMILES	EBV LMP1 NFkB	CF NFkB inh	Peg3 prom inh	TRPM1 prom inh	Shn3 inh set2	KKLEB tox
CC(=O)c1c(C)[nH]c(C(=O)N2CCc3ccccc32)c1C	-9	-10	8	3	-18	-1
COc1ccccc1CN1CC(C(=O)NCC2(O)CCCCC2)CCC1=O (centres undefined)	6	-13	-4	x	-5	2
CC(=O)NC(c1ccc(F)c(F)c1)c1nc(-c2cccs2)cs1 (centres undefined)	x	12	5	x	8	-10
CCc1ccc(NC(=O)c2ccc3c(=O)n4c(nc3c2)CCCCC4)cc1	8	-8	-79	-23	0	10
CCCCCCn1c2c(c(=N)c3c1CCC3)CCC2	u	32	40	u	70	-44
CCCCOc1ccc(Br)cc1/C(C)=N/NC1=NCCN1	28	34	41	82*	88*	-18
O=C(Nc1cccc([N+](=O)[O-])c1)c1cc2ccccc2cc1O	23	60*	-257	53	31	-52*
O=c1c2cc(C(F)(F)F)ccc2sn1-c1ccccc1	-9	51*	-83	x	-44	-10
O=Cc1s/c(=N\S(=O)(=O)c2ccccc2)n(CCCCl)c1Cl	3	89*	109*	97*	93*	-69*
COc1cc(N2CCCC2)c(OC)cc1/C=C(/C#N)c1ccc(F)cc1	1	-33	7	3	4	2
CCc1ccccc1NC(=O)C(CC)Sc1nc2cc3c(cc2c(=O)n1Cc1ccco1)OCO3 (centres undefined)	-3	-3	35	35	52	1
NS(=O)(=O)c1ccc(CCNC(=O)c2ccncc2)cc1	-2	-18	0	5	1	-1
Cc1ccc(C)c(/C=C/C(=O)c2ccccc(=O)c2O)c1	-111	-17	17	30	66	-11
CCOC(=O)C1(C)CCCCCN1C(=O)c1csnn1 (centres undefined)	x	-2	-1	x	0	4
Cc1cc(C)nc(N/N=C/c2cc(Br)ccc2O)n1	8	-28	-32	10	89*	0
C[C@H](CO)N1C[C@H](C)[C@H](CN(C)C(=O)C2CC2)OCc2cnnn2CCCC1=O	-2	3	-14	x	-34	7
O=C(CCl)Nc1cccc(S(=O)(=O)NC2=NCCCCC2)c1	-60	-7	51*	76*	-14	-18
O=S1(=O)CC(N2CCN(c3ccccn3)CC2)CN1Cc1ccccc1 (centres undefined)	x	-14	7	x	-7	0
O=c1[nH]c2ccccc2c(O)c1SCCO	-11	-12	1	3	-14	2
COCCN(Cc1ccc(C)cc1)C(=O)[C@H]1O[C@@H](n2ccc(N)nc2=O)[C@H](O)[C@@H]1O	x	-7	4	x	27	-5
OC(c1cccc(Cl)c1)c1nc(-c2csc3ccccc23)cs1 (centres undefined)	x	12	-7	x	6	5
O=C1C(C=NCc2cccnc2)=C(O)c2ccccc21	62*	-6	-205	-14	-55	0
CCOc1ccc(/C=C2\CCC(C3CCCC3)C2=O)cc1 (centres undefined)	-12	-10	-312	-117	-43	13
O=C1C=C(O)CC(c2ccc(Cl)c(Cl)c2)C1 (centres undefined)	1	-10	6	-2	-3	5
Oc1ccc(C[C@@H]2CNCCN2CCc2cc(C(F)(F)F)cc(C(F)(F)F)c2)cc1	-10	-1	103*	1	-4	-8
SMILES	EBV LMP1 NFkB	CF NFkB inh	Peg3 prom inh	TRPM1 prom inh	Shn3 inh set2	KKLEB tox
CC(C)NC(=O)C1Cc2c(-c3ccc(Cl)cc3)ccnc2O1 (centres undefined)	x	-1	6	x	3	0
COc1cc(/C=N/NC(=O)c2cccs2)ccc1OCc1ccccc1	-10	-20	-92	-36	-27	7
Cc1ccc(C)c(N2N=C(C(=O)Nc3ccccc3N3CCOCC3)CCC2=O)c1	-4	8	67*	13	10	-8
O=[N+]([O-])c1ccccc1C=NN1CCCCCC1	-5	22	-72	-17	-7	-2
COc1ccc2[nH]c3c(=O)n(CCCCC(=O)N4CCC(C(N)=O)CC4)c(=S)[nH]c3c2c1	65*	-2	7	1	-21	5
CCOC(=O)c1ccc(N=Nc2c(C)c(C#N)c(O)[nH]c2=O)cc1	-3	65*	-92	-21	-68	-20
CC(=NNC(=S)N1CC2CCC(CC2)C1)c1ccncn1	35	33	100*	78*	88*	-21
CCc1nc2ccc(C(=O)Nc3cccc(NS(C)(=O)=O)c3)cn2c1N(CC)CCOC	x	-12	-4	x	3	12
Cc1cccc(N(C)c2cc(-c3ccc(F)cc3)nc3ccnn23)c1	x	8	19	x	10	-15
c1ccc(-c2cn3c4c(sc3n2)CCCC4)cc1	50*	-28	53*!	-4	9	-58*
C[C@@H](NC(=O)c1nc[nH]c1C(=O)N[C@@H](CCCCNC(=O)OC(C)(C)C)C(=O)OC(C)(C)C)c1ccccc1	-16	9	21	11	-6	-8
C[C@@H]1CN([C@@H](C)CO)C(=O)c2cc(NC(=O)Nc3ccc(F)cc3)ccc2O[C@@H]1CN(C)Cc1ccc(Oc2ccccc2)cc1	-14	18	80*	14	u	-9
Cc1ccc2nc(-c3ccc(NC(=S)NCC(C)(C)CN(C)C)cc3)sc2c1	-109	16	60*	-13	-16	-21
CCOC(=O)C1=CNS(=O)(=O)NC1c1ccccc1 (centres undefined)	6	-2	11	7	2	3
c1ccc2c(-c3ccncc3)c[nH]c2c1	77*	31	-58	-13	-9	-2
S=C(Nc1cc(Cl)cc(Cl)c1)NC1CCN(Cc2ccccc2)CC1	5	31	94*	12	16	-29
C=Cn1cc(CNC[C@H]2O[C@@H](n3ccc(N)nc3=O)[C@H](O)[C@@H]2O)c(C)n1	0	5	-5	x	-16	4
Cc1nnc(NC(=O)CSc2ncnc3scc(-c4ccccc4)c23)s1	-2	17	12	8	-4	1
COc1ccc(Cl)cc1NC(=S)NCCC(c1ccccc1)c1ccccc1	-2	-7	32	-1	15	8
COc1cccc(CC(=O)NNC(=O)c2ccc3c(c2)OCO3)c1	45*	-7	11	-2	10	7
COc1ccc2c(c1)OC(=O)CC2c1cc(OC)c(OC)c(OC)c1 (centres undefined)	89*	-4	10	6	-13	2

Screening data from PubChem.
